# Source: ChEMBL document CHEMBL3433997, “St. Jude Leishmania screening dataset” (2016)
# Columns and labels:
# Assay type in all cases: functional
# [1] = biological target: Solute carrier family 2, facilitated glucose transporter member 1 (Homo sapiens) (UniProt P11166); assay: ST_JUDE_LEISH: Cytotoxicity at 2uM final concentration against transgenic Leishmania Mexicana promastigotes LmGLUT1 that are glucose transport deficient and complemented with the human glucose transporter GLUT1. Activity is measured by DNA content using SYBR green in vitro
# Solute carrier family 2, facilitated glucose transporter member 1 (Homo sapiens), sequence (P11166 whole entry): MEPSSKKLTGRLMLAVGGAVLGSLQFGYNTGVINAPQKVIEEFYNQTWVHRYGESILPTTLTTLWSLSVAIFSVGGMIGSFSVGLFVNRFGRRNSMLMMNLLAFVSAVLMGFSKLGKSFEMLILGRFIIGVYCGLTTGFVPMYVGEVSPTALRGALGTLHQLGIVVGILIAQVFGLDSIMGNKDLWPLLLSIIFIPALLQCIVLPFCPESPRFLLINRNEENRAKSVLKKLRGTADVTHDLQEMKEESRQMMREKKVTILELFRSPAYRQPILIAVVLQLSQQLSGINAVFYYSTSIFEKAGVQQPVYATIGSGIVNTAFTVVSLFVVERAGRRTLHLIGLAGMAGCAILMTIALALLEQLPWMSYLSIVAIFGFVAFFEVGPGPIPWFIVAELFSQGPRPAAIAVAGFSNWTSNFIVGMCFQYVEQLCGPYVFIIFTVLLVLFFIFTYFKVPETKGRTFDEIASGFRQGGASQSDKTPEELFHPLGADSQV
# [2] = biological target: Hexose transporter 1 (Plasmodium falciparum) (UniProt O97467); assay: ST_JUDE_LEISH: Cytotoxicity at 2uM final concentration against transgenic Leishmania Mexicana promastigotes LmPfHT that are glucose transport deficient and complemented with the Plasmodium falciparum hexose transporter. Activity is measured by DNA content using SYBR green in vitro
# [3] = biological target: Glucose transporter (Leishmania mexicana) (UniProt O61059); assay: ST_JUDE_LEISH: Cytotoxicity at 2uM final concentration against transgenic Leishmania Mexicana promastigotes LmGT2 that are glucose transport deficient and complemented with the L. Mexicana glucose transporter 2. Activity is measured by DNA content using SYBR green in vitro
Compound,inhibition [1],inhibition [2],inhibition [3]
Cc1nc2nc(N)nc(N)c2c(C)c1Cc1c(Cl)cccc1Cl,8.8%,10.7%,7.3%
O=C(/C=C/c1ccc(Cl)cc1)NCCCCCN1CCCC(C(=O)Nc2ccc(Cl)cc2)C1 (stereo not drawn),3.89%,5.61%,3.7%
CCN1CCC(N(Cc2ccc(-c3ccc(C(F)(F)F)cc3)cc2)C(=O)CCCCn2c(CCc3cccc(F)c3F)nc(=O)c3ccccc32)CC1,1.08%,-1.15%,-0.6%
COc1cc(Cc2cnc(N)nc2N)cc(OCCCc2cc(OCc3ccccc3)no2)c1OC,10%,8.52%,8.73%
Cc1ccc(NCC(=O)Nc2ccc(F)c(Cl)c2)cc1S(=O)(=O)N1CCOCC1,2.54%,1.86%,0.32%
COc1ccccc1C1CCN(CCCCNC(=O)c2ccc(/C=C/c3cc(Cl)cc(Cl)c3)cc2)CC1,2.68%,2.81%,1.77%
Cc1ccc2c(c1)NCC21CCN(C[C@@H](O)C2CCN(c3ccnc(Cl)c3)CC2)CC1C (stereo partly drawn),0.9%,3.08%,0.18%
CS(=O)(=O)NCCCNCc1ccc(-c2cccc(-c3nc4cc(C(F)(F)F)ccc4[nH]3)c2)cc1,5.19%,3.56%,5.43%
CC(=O)Nc1ccc(S(=O)(=O)Nc2ccc(Nc3nc(C)cc(N4CCCCC4)n3)cc2)cc1,5.51%,5.79%,5.54%
CN(Cc1ccc(C#N)cc1)C1CCN(c2cc(NC(=O)c3cccc(F)c3)ccn2)CC1,-1.86%,-1.81%,0.96%
CC(=O)Oc1c(C(=O)C2CCC(C(C)(C)C)CC2)c(OC(C)=O)c2ccccc2c1OC(C)=O (stereo not drawn),8.82%,11.5%,7.73%
COc1cccc(NC(=O)COc2ccc(C(=O)Nc3nc4ccccc4[nH]3)cc2)c1,2.45%,2.07%,-1.7%
Cc1cccc2nc(-c3ccc(-c4ccc(CNCc5ccccc5)cc4)cc3)[nH]c12,3.54%,3.32%,4.35%
O=C(NCc1cccc2ccccc12)c1ccc(CNC2CCN(Cc3ccccc3)CC2)cc1,1.65%,2.12%,4.22%
Cc1noc(-c2ccc3c(c2)CCN(CCC2CCC(NC(=O)c4cc5ccccc5[nH]4)CC2)CC3)n1 (stereo not drawn),2.93%,2.28%,1.98%
CC(C)(C)Nc1cc(C2CC2)nc(-c2ccccn2)n1,2.01%,4.26%,3.05%

Compound,inhibition [1],inhibition [2],inhibition [3]
COc1ccc(NC(=O)c2cn(-c3ccc(C(C)(C)C)cc3)nc2C)cc1N1CCN(C)CC1,1.31%,0.2%,1.64%
Cc1[nH]c(C)c(-c2ccc(OCc3ccc(F)cc3)nc2)c(=O)c1Br,2.71%,2.42%,0.74%
CCCCOc1cc(C)nc2ccc(NC(=O)COCC(=O)Nc3ccc4nc(C)cc(OCCCC)c4c3)cc12,14.9%,13.7%,11.2%
CN1CCC(NCc2ccc(-c3ccc(S(=O)(=O)NCc4ccccc4)c(F)c3)cc2)CC1,12.7%,13.2%,7.68%
COCCNC(=O)C1CCN(C(c2ccc(Cl)cc2)c2ccc(Cl)cc2)CC1,7.23%,6.03%,9.02%
O=C(/C=C/c1ccc(Cl)c(Cl)c1)NCCCCCN1CCCC(CNC(=O)c2sc3ccccc3c2Cl)C1 (stereo not drawn),-1.59%,-2.38%,1.79%
O=C(/C=C/c1ccc(F)c(Br)c1)NCCCCCN1CCC(c2c[nH]c3ccccc23)CC1,1.88%,0.52%,-1.08%
CCOc1cccc(C(=O)Nc2nonc2-c2ccc(OC)c(OC)c2)c1,10.3%,9.2%,7.57%
CCOC(=O)C1=C(C)NC2=C(C(=O)CCC2)C1c1cn(Cc2ccc(Cl)cc2Cl)nc1-c1ccccc1 (stereo not drawn),2.11%,-1.29%,1.62%
Fc1cccc(CNc2ncc(-c3ccsc3)c(-c3nccs3)n2)c1,1.64%,1.96%,2%
c1csc(-c2nc(NCC3CCCO3)ncc2-c2ccsc2)n1 (stereo not drawn),1.71%,2.71%,3.35%
O=C(NCc1ccc(C(=O)NC2CCCCCC2)cc1)c1ccc(O)c(-c2ccc(Cl)c(Cl)c2)c1,1.17%,1.13%,0.44%
O=C(CCC1CCCCC1=O)c1ccccc1 (stereo not drawn),3.73%,2.15%,1.52%
O=S(=O)(Nc1cccc(F)c1CNCc1ccccn1)c1ccc(Cl)c(Cl)c1,-1.4%,0.71%,-2.5%
COc1cc2c(=O)c(Cc3ccc(Cl)cc3)c(C)[nH]c2cc1F,2.09%,3.31%,0.73%
